Reference: the supplement of paper PMC13380429

System: Vero E6 infected with SARS-CoV-2
Experiment: inhibition of SARS-CoV-2 cytopathic effect; higher = more antiviral protection, active = above 15
Conditions: 48 h

Measured: inhibition of SARS-CoV-2 cytopathic effect

CC[C@@]1([C@H]2O[C@H]([C@H]3O[C@@](O)(CO)[C@H](C)C[C@@H]3C)C[C@H]2C)CC[C@H]([C@@]2(C)CC[C@]3(C[C@H](O)[C@@H](C)[C@@H]([C@H](C)[C@H](OC)[C@@H](C)C(=O)O)O3)O2)O1
inactive: 1 nM -2.66% | 8.33 nM -0.7% | 100 nM 2.93%
active: 833.33 nM 27.6% | 10000 nM 52.5%

CCOC(=O)[C@H](CCc1ccccc1)N[C@H]1CCc2ccccc2N(CC(=O)O)C1=O [benazepril]
inactive: 1 nM 2.45% | 8.33 nM 4.14% | 100 nM 3.52% | 833.33 nM -1.12% | 10000 nM 1.56%

O=C(CC12CC3CC(CC(C3)C1)C2)Nc1cccc2nc(NCCNCCO)ccc12
inactive: 1 nM 3.46% | 8.33 nM 8.07% | 100 nM 0.57% | 833.33 nM 4.43% | 10000 nM 4.98%

C/N=C(/NC#N)NCCSCc1csc(NC(=N)N)n1 [tiotidine]
inactive: 1 nM -3.61% | 8.33 nM -1.47% | 100 nM -1.51% | 833.33 nM -3.05% | 10000 nM -1.02%

Fc1ccc(C(c2ccc(F)cc2)N2CCN(C/C=C/c3ccccc3)CC2)cc1 [flunarizine]
inactive: 1 nM -1.77% | 8.33 nM -0.01% | 100 nM -1.97% | 833.33 nM -2.17% | 10000 nM -3.88%

Fc1ccc(Cn2c(NC3CCNCC3)nc3ccccc32)cc1 [tecastemizole]
inactive: 1 nM -7.23% | 8.33 nM -9.9% | 100 nM -11.8% | 833.33 nM -8.85% | 10000 nM -8.1%

COc1c(O)cc2c(c1O)[C@@H]1O[C@H](CO)[C@@H](O)[C@H](O)[C@H]1OC2=O [bergenin]
inactive: 1 nM -3.29% | 8.33 nM -2.26% | 100 nM -0.14% | 833.33 nM 0.39% | 10000 nM -1.22%

CCOc1c2c(c(OCC)c3ccccc13)C(=O)N(c1ccc(CC(=O)NS(=O)(=O)c3ccccc3)cc1)C2
inactive: 1 nM 2.87% | 8.33 nM 0.35% | 100 nM 0.73% | 833.33 nM -1.03% | 10000 nM 0.05%

Cc1ccc(-c2c(-c3nn(C)c4ncnc(N5CC[C@H](N6CCCCC6)C5)c34)cnn2C)cc1
inactive: 1 nM -0.9% | 8.33 nM -0.84% | 100 nM 0.89% | 833.33 nM -2.4% | 10000 nM -0.65%

Cc1nc2ccc(-n3ncc(C(=O)c4cc5ccccc5[nH]4)c3N)cc2[nH]1
inactive: 1 nM -2.45% | 8.33 nM -1.11% | 100 nM 0.12% | 833.33 nM 2.07% | 10000 nM -0.86%

CC(C)c1cc(CNc2nc(Nc3cc(C4CC4)[nH]n3)cc(N3CCN(C)CC3)n2)on1
inactive: 1 nM 0.13% | 8.33 nM 1.15% | 100 nM 0.48% | 833.33 nM -4.78% | 10000 nM -15%

O=C(Cc1ccc(-c2ccccc2)cc1)Nc1ccccn1 [difenpiramide]
inactive: 1 nM 2.42% | 8.33 nM 3.03% | 100 nM -1.56% | 833.33 nM 6.97% | 10000 nM 14.8%

Cc1c(Cl)c(C)[n+]([O-])c(Cl)c1-c1noc(-c2cc(O)c(O)c([N+](=O)[O-])c2)n1 [opicapone]
inactive: 1 nM 2.55% | 8.33 nM 1.95% | 100 nM 0.21% | 833.33 nM 0.43% | 10000 nM -1.39%

O=C(O)C[C@H](O)C(=O)O [malic-acid]
inactive: 1 nM -0.21% | 8.33 nM -2.53% | 100 nM -1.2% | 833.33 nM 3.51% | 10000 nM 1.76%

C[C@@H](O)[C@H]1C(=O)N2C(C(=O)O)=C(SCCNC=N)C[C@H]12 [imipenem]
inactive: 1 nM 2.08% | 8.33 nM 10% | 100 nM 9.32% | 833.33 nM 2.66% | 10000 nM 4.17%

Cc1cc(NC(=O)NCCN2CCC(O)(Cc3ccccc3)CC2)c2ccccc2n1 [palosuran]
inactive: 1 nM -0.45% | 8.33 nM 0.24% | 100 nM 0.95% | 833.33 nM 2.2% | 10000 nM 1.86%

COc1cc(-n2c(=S)[nH]c3ccccc3c2=O)c(Cl)cc1Cl [mdivi-1]
inactive: 1 nM 0.74% | 8.33 nM 0.3% | 100 nM -0.2% | 833.33 nM -0.45% | 10000 nM -1.37%

COc1cc2c(cc1O)C(CCc1ccc(Cl)cc1)N(C)CC2 (stereo not given)
inactive: 1 nM 0.21% | 8.33 nM 2.27% | 100 nM 0.29% | 833.33 nM 0% | 10000 nM 0.49%
